The nature of assay [1]: compounds binding Alexa647 anti-His antibody – biochemical, small-molecule microarray, 635 nm fluorescence, artefact control for SMM control protein annotation, primary screen (AID 1128).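 Note: score merges feature fluorescence with signal-to-noise for each printed compound spot.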 The conditions noted are these: higher = more signal.
Assay [2] concerns Human papillomavirus type 1a E7 protein (residues 1-88). As to the kind of experiment: HPV1a E7 small-molecule binders, primary screen, biochemical, small-molecule microarray, residues 1-88, 635 nm (AID 1129). The conditions noted are these: small-molecule microarray binding, fluorescence 635 nm; higher = more signal.
Assay [3] deals with Focal adhesion kinase 1 (Homo sapiens) (UniProt Q05397). As to the kind of experiment: PTK2 protein binding on printed compound slides – biochemical, small-molecule microarray, 635/667 nm fluorescence, BSA, DTT, primary screen (AID 1130).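 Note: composite of spot emission at 667 nm and signal to noise over triplicate slides.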 The conditions noted are these: 635 nm fluorescence, higher = more signal.
The test system of assay [4] is Fibrinogen (Alexa647-labelled). As to the kind of experiment: Alexa647-fibrinogen binding to printed small molecules – biochemical, small-molecule microarray, 635/667 nm fluorescence, artefact control for SMM control-protein annotation, profiling panel (AID 1131).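 Note: z-score merges 667 nm fluorescence with per-spot signal-to-noise over triplicate slides.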 Conditions: fibrinogen-A647 binding fluorescence, higher = more signal.
For assay [5], the target named is Follistatin (Homo sapiens) (UniProt P19883). As to the kind of experiment: FST protein binding to printed compounds – biochemical, small-molecule microarray, 635/667 nm fluorescence, primary screen (AID 1132). The conditions noted are these: 635 nm fluorescence, higher = more signal.
The target in assay [6] is Fibroblast growth factor 2 (Homo sapiens) (UniProt P09038). As to the kind of experiment: basic fibroblast growth factor binding to printed compounds – biochemical, small-molecule microarray, 635/667 nm fluorescence, primary screen (AID 1133). Conditions: FGF2, fluorescence 635/667, higher = more signal.
The nature of assay [7]: JC-1 mitochondrial potential readout, lung cancer cells – cell-based, A549, JC-1 fluorescence, basal, 24 h, 100 nL, profiling panel (AID 1138).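 Note: A549 lung adenocarcinoma cells under basal conditions with no added stimulus; test concentration not given here.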 The conditions noted are these: higher = more signal.
In the next assay the test system is Lefty1. As to the kind of experiment: Lefty1 protein binding to printed compounds – biochemical, small-molecule microarray, 635/667 nm fluorescence, primary screen (AID 1139). Conditions: fluorescence 635/667, higher = more signal.
For assay [8], the system named is wheat germ agglutinin (Triticum aestivum), Alexa647-labelled. As to the kind of experiment: Alexa647-WGA lectin binding to printed small molecules – biochemical, small-molecule microarray, 635/667 nm fluorescence, artefact control for SMM control-protein annotation, profiling panel (AID 1140).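 Note: score merges 667 nm feature emission with signal to noise over triplicate slides.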 The conditions noted are these: WGA-A647 binding, 635 nm fluorescence, higher = more signal.

For assay [9], the target named is Luciferin 4-monooxygenase (Photinus pyralis) (UniProt P08659). As to the kind of experiment: inhibition of purified Photinus pyralis luciferase – biochemical, luminescence, purified enzyme, 2006 set, primary screen (AID 1141).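 Note: cell-free assay with purified firefly luciferase at 100 ng per well in PBS; test concentration not given here.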 Conditions: purified firefly luciferase, SteadyGlo luminescence, 30 min; higher = more signal, called active from +8 up or from −8 down.

Consider 14 compounds from PubChem BioAssay.

The structures appear in SMILES notation. Active and inactive are the calls of the source.

Sequence of Fibroblast growth factor 2 (Homo sapiens) (P09038 whole entry, looked up): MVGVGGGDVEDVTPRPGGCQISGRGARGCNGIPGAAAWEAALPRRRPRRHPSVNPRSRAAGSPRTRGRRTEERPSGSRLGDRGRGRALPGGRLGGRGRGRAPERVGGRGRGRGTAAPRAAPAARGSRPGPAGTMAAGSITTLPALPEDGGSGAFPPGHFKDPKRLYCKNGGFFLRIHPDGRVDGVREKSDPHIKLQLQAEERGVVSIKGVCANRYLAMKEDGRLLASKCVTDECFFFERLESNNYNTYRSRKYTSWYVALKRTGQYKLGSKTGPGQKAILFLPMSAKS
Sequence of Focal adhesion kinase 1 (Homo sapiens) (Q05397 whole entry, looked up): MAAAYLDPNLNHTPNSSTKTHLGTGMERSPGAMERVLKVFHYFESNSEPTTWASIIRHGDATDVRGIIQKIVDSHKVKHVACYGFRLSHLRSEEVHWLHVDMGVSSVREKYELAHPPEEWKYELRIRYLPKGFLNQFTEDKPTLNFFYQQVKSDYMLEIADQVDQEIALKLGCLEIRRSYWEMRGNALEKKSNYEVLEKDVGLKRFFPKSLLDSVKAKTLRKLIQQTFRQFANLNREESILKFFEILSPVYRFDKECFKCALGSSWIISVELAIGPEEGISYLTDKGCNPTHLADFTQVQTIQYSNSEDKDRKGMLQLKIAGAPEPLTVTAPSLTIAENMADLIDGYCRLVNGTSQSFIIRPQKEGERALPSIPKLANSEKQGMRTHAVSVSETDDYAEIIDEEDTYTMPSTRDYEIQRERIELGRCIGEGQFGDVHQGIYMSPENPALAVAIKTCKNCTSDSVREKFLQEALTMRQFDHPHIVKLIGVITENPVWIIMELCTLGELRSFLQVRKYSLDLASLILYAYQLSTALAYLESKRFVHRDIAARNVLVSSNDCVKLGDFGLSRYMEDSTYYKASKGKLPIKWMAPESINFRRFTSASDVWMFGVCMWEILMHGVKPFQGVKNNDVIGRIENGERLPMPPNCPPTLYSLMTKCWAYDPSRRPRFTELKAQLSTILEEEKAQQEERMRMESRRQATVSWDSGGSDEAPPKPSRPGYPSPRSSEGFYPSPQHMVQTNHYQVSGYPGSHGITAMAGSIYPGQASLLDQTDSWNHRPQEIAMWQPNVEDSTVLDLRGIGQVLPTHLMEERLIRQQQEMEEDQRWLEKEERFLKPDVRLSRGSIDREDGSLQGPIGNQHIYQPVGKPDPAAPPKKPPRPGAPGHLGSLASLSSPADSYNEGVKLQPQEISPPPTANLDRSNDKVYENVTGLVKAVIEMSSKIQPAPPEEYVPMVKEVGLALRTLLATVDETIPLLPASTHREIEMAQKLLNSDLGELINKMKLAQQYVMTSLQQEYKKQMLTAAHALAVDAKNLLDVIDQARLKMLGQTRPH
Sequence of Follistatin (Homo sapiens) (P19883 whole entry, looked up): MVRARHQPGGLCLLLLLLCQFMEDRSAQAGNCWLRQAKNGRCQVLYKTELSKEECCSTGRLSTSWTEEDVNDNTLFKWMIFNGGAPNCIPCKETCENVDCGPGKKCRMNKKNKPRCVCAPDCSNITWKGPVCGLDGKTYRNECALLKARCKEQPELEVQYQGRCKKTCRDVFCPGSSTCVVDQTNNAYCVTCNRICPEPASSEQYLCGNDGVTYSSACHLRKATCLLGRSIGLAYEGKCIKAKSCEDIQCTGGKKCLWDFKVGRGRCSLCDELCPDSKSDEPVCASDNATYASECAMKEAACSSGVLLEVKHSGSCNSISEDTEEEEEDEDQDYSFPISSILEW
Sequence of Luciferin 4-monooxygenase (Photinus pyralis) (P08659 whole entry, looked up): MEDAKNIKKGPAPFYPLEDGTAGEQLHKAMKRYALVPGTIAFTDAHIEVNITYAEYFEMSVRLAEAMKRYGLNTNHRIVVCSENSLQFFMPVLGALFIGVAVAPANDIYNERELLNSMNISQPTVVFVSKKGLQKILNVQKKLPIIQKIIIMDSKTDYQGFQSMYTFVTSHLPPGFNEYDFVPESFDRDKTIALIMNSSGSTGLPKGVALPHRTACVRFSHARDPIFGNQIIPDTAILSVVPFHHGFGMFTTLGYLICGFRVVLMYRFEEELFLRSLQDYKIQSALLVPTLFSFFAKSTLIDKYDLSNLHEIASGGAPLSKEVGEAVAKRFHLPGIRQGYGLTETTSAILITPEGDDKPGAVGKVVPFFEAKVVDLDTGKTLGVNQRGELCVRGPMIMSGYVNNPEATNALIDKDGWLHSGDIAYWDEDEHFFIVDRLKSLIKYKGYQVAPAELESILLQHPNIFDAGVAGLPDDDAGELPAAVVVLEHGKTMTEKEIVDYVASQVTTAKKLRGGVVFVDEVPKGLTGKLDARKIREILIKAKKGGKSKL

With `O=C1O[C@@H](c2ccccc2)[C@@H](c2ccccc2)N2[C@@H](c3ccc(OCCO)cc3)[C@]3(C(=O)Nc4ccccc43)[C@@H](C(=O)NC[C@H](O)c3ccccc3)[C@H]12`, the composite z-score in assay [1] was 0.87; in assay [2] it was 0.894; in assay [3], -0.177; in assay [4] it was 0.371; in assay [5] it was 1.34; in [6] it was 0.968. Besides, the composite z-score was determined as 0.0849 in the assay on Lefty1 and 0.638 in [8]. Moreover, the z-score in [7] is -0.575; in [9], -1.46 (inactive).
Take `C=CCNC(=O)[C@H]1[C@@H]2C(=O)O[C@@H](c3ccccc3)[C@@H](c3ccccc3)N2[C@@H](c2ccc(OCCO)cc2)[C@]12C(=O)Nc1ccc(C#CC3=CCCCC3)cc12`: the composite z-score in [1] is 0.354; in assay [2], 1.09; in [3], -0.544; in assay [4], 0.957; in assay [5], 1.26; in [6], 0.553. The composite z-score in the assay on Lefty1 is 0.937; in assay [8] it was 0.494. For the same compound, the figures for the z-score in assay [7] and in assay [9] were -0.801 and 0.098 (inactive), respectively.
`O=C1OCCC/C=C\[C@H]2OC34C=CCN(Cn5nnc6ccccc65)C(=O)[C@H]3N(CCCCCCO)C(=O)[C@@H]4C12` (stereo not given in full): the composite z-score in [1] is 0.919; in assay [2], -0.776; in [3], 0.326; in assay [4] it was -2.01; in [5] it was -0.686; in assay [6] it was -1.58. Besides, the composite z-score with Lefty1 is -0.394; in assay [8] it was 0.727. Besides, the figures for the z-score in assay [7] and in assay [9] were 1.05 and -0.254 (inactive), respectively.
Take `CCCC=C(CCC)[C@@H](NC(=O)Oc1ccc(F)cc1)c1ccc(C(=O)OC)cc1`: the composite z-score in assay [1] is 0.421; in assay [2], 1.15; in assay [3], 0.401; in assay [4] it was 0.906; in assay [5] it was 0.746; in assay [6] it was -0.161. Further, the composite z-score in the assay on Lefty1 is -0.186; in [8] it was 1.09. Besides, the z-score is 2.89 in assay [7] and 0.516 (inactive) in assay [9].
For the compound `COCCOC(=O)N1C(=O)[C@@]2(c3cc(C#CCCO)ccc31)[C@H](c1ccc(OCCO)cc1)N1[C@H](c3ccccc3)[C@H](c3ccccc3)OC(=O)[C@H]1[C@@H]2C(=O)N1CCN(c2ncccn2)CC1`, the composite z-score came out at 1.05 in [1]; 1.18 in assay [2]; 0.307 in assay [3]; 0.756 in assay [4]; 1.3 in assay [5]; 1.32 in assay [6]. In addition, the composite z-score in the assay on Lefty1 was 1.37; in [8], 0.624. For the same compound, the results for the z-score in assay [7] and in assay [9] were -1.04 and -0.836 (inactive), respectively.
Take `COC(=O)[C@@]1(Cc2ccc(OC)cc2)[C@H]2c3cc(C(=O)N4CCCC4)n(Cc4ccc(OC)c(OC)c4)c3C[C@H]2CN1C(=O)c1ccccc1`: the composite z-score is 2.04 in assay [1]; 1.22 in assay [2]; 0.343 in [3]; 0.607 in assay [4]; 1.37 in assay [5]; 0.515 in assay [6]. In addition, the composite z-score came out at 0.724 with Lefty1 and 0.742 in assay [8]. Also, the z-score is 1.58 in assay [7] and 2.16 (inactive) in assay [9].
For the compound `NCCCCCNC(=O)[C@@H]1C[C@@H]2C(=O)N[C@@H](Cc3ccccc3)C(=O)N2[C@@H]1c1cccc(OCCO)c1`, the composite z-score was 1.63 in assay [1]; -0.074 in [2]; 0.123 in [3]; 0.968 in assay [4]; 0.574 in assay [5]; 0.635 in [6]. In addition, the composite z-score in the assay on Lefty1 is 0.325; in [8], 1.12. In addition, the z-score in assay [7] was -0.505; in assay [9], -0.435 (inactive).
Turning to `CC(C)C(=C=CC[C@@H](O)c1ccccc1OCCO)CCO`, the composite z-score in [1] was 2.31; in [2], 0.43; in [3] it was 0.306; in assay [4], 0.442; in [5], 0.71; in assay [6], 0.853. Further, the composite z-score in the assay on Lefty1 was 0.352; in assay [8], 0.201. Moreover, the z-score was 0.991 in assay [7] and -1.91 (inactive) in assay [9].
Take `CN1C(=O)C2C=CC(C(O)C3CCCCC3)N(Nc3ccc([N+](=O)[O-])cc3[N+](=O)[O-])C2C1=O` (stereo not given): the composite z-score in assay [1] came out at 1.08; in assay [2], 1.25; in [3], 0.622; in [4], 1.02; in assay [5] it was 1.07; in assay [6], 0.0734. The composite z-score turned out to be 0.182 with Lefty1 and 0.497 in assay [8]. Besides, the z-score in assay [7] was 1.37; in [9] it was 0.799 (inactive).
As for `CCCCCN1CC=CC23O[C@@H]4/C=C\CCCOC(=O)C4[C@H]2C(=O)N(C(CO)C(C)C)[C@@H]3C1=O` (stereo not given in full), the composite z-score in [1] is -0.208; in assay [2], -0.376; in [3] it was -0.295; in assay [4] it was -0.796; in assay [5], 0.0945; in [6] it was -0.603. In addition, the results for the composite z-score (with Lefty1; in assay [8]) were 0.418 and 0.869, respectively. Also, the z-score in assay [7] is -0.46; in [9] it was 0.451 (inactive).
Consider `COCCOC(=O)N1C(=O)[C@@]2(c3ccccc31)[C@H](c1ccccc1OCCO)N1[C@H](c3ccccc3)[C@H](c3ccccc3)OC(=O)[C@H]1[C@@H]2C(=O)Nc1nc2ccccc2s1`, for which the composite z-score in [1] was 1.04; in [2], 1.19; in [3] it was 0.445; in assay [4] it was 0.994; in [5], 1.35; in [6], 1.03. Also, the composite z-score in the assay with Lefty1 came to 1.34; in [8] it was 1.18. The z-score in assay [7] is -1.91; in [9], -2.37 (inactive).
Take `CC(=O)N1Cc2ccccc2C[C@@]2(COC(c3ccc(OCCCO)cc3)=N2)C1=O`: the composite z-score was 1.93 in [1]; 1.18 in assay [2]; 0.994 in assay [3]; 0.842 in assay [4]; 1.26 in assay [5]; 0.701 in assay [6]. Besides, the figures for the composite z-score (in the assay on Lefty1; in [8]) were 0.0786 and 1.29, respectively. The figures for the z-score in [7] and in assay [9] were -0.956 and -2.19 (inactive), respectively.
With `O=C1c2ccccc2[C@@]2(Cc3ccccc3N(CC(F)(F)F)C2=O)[C@H](c2ccc(CO)cc2)N1Cc1ccccc1Cl`, the composite z-score in assay [1] is 0.181; in assay [2], -0.265; in [3] it was -0.121; in [4], -0.134; in assay [5], 1.12; in [6], 0.652. Moreover, the figures for the composite z-score (in the assay with Lefty1; in assay [8]) were 0.667 and -0.518, respectively. The z-score in [7] was -0.000595; in [9] it was -0.496 (inactive).
As for `Cc1ccc(S[C@]2(C(=O)NC3CC3)CC(=O)N(C3Cc4ccccc4C3)[C@@H]2c2ccc(CO)cc2)cc1`, the composite z-score in assay [1] is -0.172; in assay [2], 0.445; in [3], 0.0342; in assay [4], -0.424; in [5], -0.584; in [6], -0.3. Further, the composite z-score in the assay with Lefty1 was -1.35; in [8] it was -0.0705. Also, the z-score in assay [7] was 2.42; in [9] it was -1.28 (inactive).
